From PubChem BioAssay (NCATS)
Results filed as inconclusive are left out. A call without a number means that no potency is given here. Unmarked numbers belong to inactive results. Activity calls are given as the source filed them. Calls follow the shape of the full dose curve.

Test: Cytotoxicity counterscreen for inhibitors of SARS-CoV-2 cell entry (AID 1645845); also: nearly all actives have a fitted effect of over 50% in size
Settings: cell viability (SARS-CoV-2 entry assay cells); series mostly up to 57.1 µM; activity change, negative = cytotoxicity: at the top concentration
How it was run: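 Counterscreen run in the same HEK293-ACE2 line as the pseudotyped-particle entry assay, without particles. Viability after 48 h at 37 C was read as ATP luminescence, scaled between cell-containing and cell-free wells.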

SMILES	Potency	outcome	activity change, negative = cytotoxicity
C#C[C@]1(O)CC[C@H]2[C@@H]3CCc4cc(OC)ccc4[C@H]3CC[C@@]21C	inactive		
NS(=O)(=O)c1ccc(N2CCCCS2(=O)=O)cc1		inactive	
C[C@]1(Cn2ccnn2)[C@H](C(=O)O)N2C(=O)C[C@H]2S1(=O)=O		inactive	
CCOC(=O)c1ccc(OC(=O)CCCCCN=C(N)N)cc1	inactive		
NS(=O)(=O)c1cc(C(=O)O)c(NCc2ccco2)cc1Cl		inactive	
CCC1Nc2cc(Cl)c(S(N)(=O)=O)cc2S(=O)(=O)N1 (centres undefined)		inactive	
NCC1CCC(C(=O)Oc2ccc(CCC(=O)O)cc2)CC1 (centres undefined)			-1%
Cc1nnc(C(=O)NC(C)(C)c2nc(C(=O)NCc3ccc(F)cc3)c(O)c(=O)n2C)o1		inactive	
CSc1ccc(C(=O)c2[nH]c(=O)[nH]c2C)cc1			2.13%
N[C@@H](CSCCCO)C(=O)O		inactive [at 27.1 µM]	
O=C(CCCCCCCCC#CI)Oc1ccccc1		inactive	
N#Cc1cc(NC(=O)C(=O)O)c(Cl)c(NC(=O)C(=O)O)c1		inactive	
OCc1ccccc1O		inactive	
C/C(=C(\CCOP(=O)(O)O)SC(=O)c1ccccc1)N(C=O)Cc1cnc(C)nc1N			0.654% [at 5.25 µM]
CN(CCCN1c2ccccc2CCc2ccccc21)CC(=O)c1ccc(Cl)cc1			-23.5%
CCOCCn1c(N2CCCN(C)CC2)nc2ccccc21		inactive	
O=C(NCC1CN(c2ccc(N3CCOCC3=O)cc2)C(=O)O1)c1ccc(Cl)s1 (centres undefined)	inactive		
O=C(NN1CCCC1)NS(=O)(=O)c1ccc(Cl)cc1			1.27%
C[C@@H]1C[C@H]2[C@@H]3CCC4=CC(=O)C=C[C@]4(C)[C@@]3(F)[C@@H](O)C[C@]2(C)[C@H]1C(=O)CO			-7.83%
CCCC(=O)OC[C@@H](OC(=O)CCC)[C@@H](OC(=O)CCC)[C@H](Cn1c2nc(=O)[nH]c(=O)c-2nc2cc(C)c(C)cc21)OC(=O)CCC		inactive	

SMILES	Potency	outcome	activity change, negative = cytotoxicity
C[C@]12CC[C@@H]3c4ccc(O)cc4CC[C@H]3[C@@H]1C[C@@H](O)[C@@H]2O	inactive		
c1ccc(CNCCNCc2ccccc2)cc1			-6.21%
CC(=O)Nc1ccc(S(=O)(=O)Nc2ccc([N+](=O)[O-])cc2)cc1		inactive	
C[C@@H]1CCC[C@H](C)N1CCCC(O)(c1ccccc1)c1ccccn1 (some centres undefined)			-2.73%
CC(=O)Oc1c(C)c(C)c2c(c1C)CC[C@@](C)(CCC[C@H](C)CCC[C@H](C)CCCC(C)C)O2		inactive	
O=C(O)c1ccc(OCCCOc2ccc(C(=O)O)cc2)cc1		inactive	
CCOC(=O)c1cccc(N)c1		inactive	
N[C@H](Cc1c[nH]c2ccccc12)C(=O)O		inactive	
Cc1c(N(C)C)c(=O)n(-c2ccccc2)n1C		inactive	
C[N+]1(CC2COC(c3ccccc3)(c3ccccc3)O2)CCCCC1 (centres undefined)			-4.33% [at 27.1 µM]
CCc1cccc2c3c([nH]c12)C(CC)(CC(=O)O)OCC3 (centres undefined)		inactive	
CCOC(=O)n1ccn(C)c1=S		inactive	
CC(C)C[C@@H](N)C(=O)O			0.463% [at 27.1 µM]
C[C@]12CC[C@@H]3c4ccc(O)cc4CC[C@H]3[C@@H]1CCC2=O			0.16%
C=C1C[C@H]2[C@@H]3C=C(C)C4=CC(=O)CC[C@]4(C)[C@H]3CC[C@]2(C)[C@@]1(OC(C)=O)C(C)=O			-10.7%
CCOc1ccc(NC(C)=O)cc1			1.67%
C/C=C/c1ccc(O)c(OC)c1		inactive	
CCOC(=O)c1cc(=O)c2c(OCC(COc3cccc4oc(C(=O)OCC)cc(=O)c34)OC(=O)[C@@H](N)CCCCN)cccc2o1		inactive	
CC1(C)O[C@@H]2C[C@H]3[C@@H]4C[C@H](F)C5=CC(=O)C=C[C@]5(C)[C@H]4[C@@H](O)C[C@]3(C)[C@]2(C(=O)CO)O1	inactive		
